# ChEMBL document CHEMBL2218924, “A broad activity screen in support of a chemogenomic map for kinase signalling research and drug discovery” (Biochem J, 2013)
# Tests used:
# [1] = target: T1, Ephrin type-B receptor 1 (Homo sapiens) (UniProt P54762); conditions: at 10 µM
# T1 sequence (whole entry): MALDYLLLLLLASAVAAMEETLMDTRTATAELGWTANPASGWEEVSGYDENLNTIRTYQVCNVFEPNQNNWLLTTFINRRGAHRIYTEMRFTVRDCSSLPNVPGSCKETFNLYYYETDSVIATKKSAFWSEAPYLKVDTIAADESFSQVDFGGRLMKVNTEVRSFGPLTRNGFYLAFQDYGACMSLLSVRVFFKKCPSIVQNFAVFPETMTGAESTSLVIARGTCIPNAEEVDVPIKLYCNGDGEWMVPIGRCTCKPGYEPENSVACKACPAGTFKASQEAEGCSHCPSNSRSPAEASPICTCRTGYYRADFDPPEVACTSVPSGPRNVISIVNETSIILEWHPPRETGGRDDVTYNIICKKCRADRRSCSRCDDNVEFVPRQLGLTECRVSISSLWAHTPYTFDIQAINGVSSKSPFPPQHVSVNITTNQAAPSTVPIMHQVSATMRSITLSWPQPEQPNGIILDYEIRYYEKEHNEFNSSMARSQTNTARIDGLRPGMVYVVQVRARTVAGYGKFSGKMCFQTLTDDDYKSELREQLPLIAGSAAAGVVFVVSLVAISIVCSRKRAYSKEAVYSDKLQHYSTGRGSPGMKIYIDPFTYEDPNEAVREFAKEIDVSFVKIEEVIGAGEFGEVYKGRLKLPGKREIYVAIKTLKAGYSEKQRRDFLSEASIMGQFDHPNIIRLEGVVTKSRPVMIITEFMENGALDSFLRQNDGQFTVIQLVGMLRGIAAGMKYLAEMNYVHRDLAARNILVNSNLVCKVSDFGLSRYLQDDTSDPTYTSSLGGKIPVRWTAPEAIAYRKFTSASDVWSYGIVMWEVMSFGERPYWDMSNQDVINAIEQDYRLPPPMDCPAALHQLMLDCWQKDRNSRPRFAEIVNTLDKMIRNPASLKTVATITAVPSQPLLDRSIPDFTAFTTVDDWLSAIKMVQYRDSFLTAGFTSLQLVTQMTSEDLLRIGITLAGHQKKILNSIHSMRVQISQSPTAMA
# [2] = target: T2, Ephrin type-B receptor 2 (Homo sapiens) (UniProt P29323); conditions: at 1 µM
# T2 sequence (whole entry): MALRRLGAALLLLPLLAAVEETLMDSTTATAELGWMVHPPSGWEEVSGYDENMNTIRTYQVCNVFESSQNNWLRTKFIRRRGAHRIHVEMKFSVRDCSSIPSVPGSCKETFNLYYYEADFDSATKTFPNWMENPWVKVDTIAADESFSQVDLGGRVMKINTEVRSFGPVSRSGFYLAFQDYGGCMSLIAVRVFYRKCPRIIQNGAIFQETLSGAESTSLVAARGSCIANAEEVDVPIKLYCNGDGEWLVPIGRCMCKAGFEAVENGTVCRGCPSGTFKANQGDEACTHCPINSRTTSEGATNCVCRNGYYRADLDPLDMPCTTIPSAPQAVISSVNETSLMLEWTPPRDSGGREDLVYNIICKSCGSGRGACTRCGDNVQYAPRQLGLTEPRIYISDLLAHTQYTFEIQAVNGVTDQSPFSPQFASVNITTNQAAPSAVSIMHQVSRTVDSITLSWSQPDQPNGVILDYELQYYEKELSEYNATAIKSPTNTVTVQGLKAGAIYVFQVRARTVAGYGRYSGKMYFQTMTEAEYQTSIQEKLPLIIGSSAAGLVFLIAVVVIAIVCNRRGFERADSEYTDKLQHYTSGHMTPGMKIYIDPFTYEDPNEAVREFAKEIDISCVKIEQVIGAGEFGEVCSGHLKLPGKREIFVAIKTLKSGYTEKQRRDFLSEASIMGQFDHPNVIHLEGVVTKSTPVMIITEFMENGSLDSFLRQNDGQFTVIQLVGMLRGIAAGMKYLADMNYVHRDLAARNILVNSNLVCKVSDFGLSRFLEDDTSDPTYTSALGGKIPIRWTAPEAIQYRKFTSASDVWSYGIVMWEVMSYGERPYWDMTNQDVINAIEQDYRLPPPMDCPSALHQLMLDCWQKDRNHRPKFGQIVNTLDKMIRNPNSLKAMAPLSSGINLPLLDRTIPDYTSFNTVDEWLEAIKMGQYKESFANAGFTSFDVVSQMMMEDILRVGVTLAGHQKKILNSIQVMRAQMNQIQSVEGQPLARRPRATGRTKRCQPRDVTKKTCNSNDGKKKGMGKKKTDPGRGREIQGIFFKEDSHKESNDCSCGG
# [3] = target: T2, Ephrin type-B receptor 2 (Homo sapiens); conditions: at 10 µM
# [4] = target: T3, Ephrin type-B receptor 3 (Homo sapiens) (UniProt P54753); conditions: at 1 µM
# T3 sequence (whole entry): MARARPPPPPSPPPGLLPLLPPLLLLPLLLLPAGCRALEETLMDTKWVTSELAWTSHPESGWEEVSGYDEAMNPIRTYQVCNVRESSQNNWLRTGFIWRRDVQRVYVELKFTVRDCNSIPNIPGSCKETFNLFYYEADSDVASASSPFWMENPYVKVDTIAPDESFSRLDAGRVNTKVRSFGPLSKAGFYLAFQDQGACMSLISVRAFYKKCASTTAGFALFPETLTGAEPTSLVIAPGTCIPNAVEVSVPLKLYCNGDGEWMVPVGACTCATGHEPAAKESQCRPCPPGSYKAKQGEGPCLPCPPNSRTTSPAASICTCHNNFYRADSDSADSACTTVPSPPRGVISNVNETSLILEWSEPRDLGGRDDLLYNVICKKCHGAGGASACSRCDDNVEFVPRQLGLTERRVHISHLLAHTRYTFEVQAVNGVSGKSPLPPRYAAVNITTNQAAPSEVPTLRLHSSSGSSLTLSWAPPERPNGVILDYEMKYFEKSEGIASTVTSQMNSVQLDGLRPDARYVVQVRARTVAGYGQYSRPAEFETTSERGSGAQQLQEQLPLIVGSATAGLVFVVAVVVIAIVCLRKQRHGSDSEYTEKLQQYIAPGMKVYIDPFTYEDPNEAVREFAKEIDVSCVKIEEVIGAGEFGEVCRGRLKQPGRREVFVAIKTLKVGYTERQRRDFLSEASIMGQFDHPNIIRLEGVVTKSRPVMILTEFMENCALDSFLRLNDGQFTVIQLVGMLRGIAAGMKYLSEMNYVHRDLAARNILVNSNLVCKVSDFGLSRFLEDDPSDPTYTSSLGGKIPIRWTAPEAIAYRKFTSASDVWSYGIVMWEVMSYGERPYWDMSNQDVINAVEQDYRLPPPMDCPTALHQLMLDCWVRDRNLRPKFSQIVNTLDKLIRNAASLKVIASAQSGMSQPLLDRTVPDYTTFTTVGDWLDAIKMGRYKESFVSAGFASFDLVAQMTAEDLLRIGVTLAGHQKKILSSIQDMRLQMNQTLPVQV
# [5] = target: T3, Ephrin type-B receptor 3 (Homo sapiens); conditions: at 10 µM
# [6] = target: T4, Ephrin type-B receptor 4 (Homo sapiens) (UniProt P54760); conditions: at 1 µM
# T4 sequence (whole entry): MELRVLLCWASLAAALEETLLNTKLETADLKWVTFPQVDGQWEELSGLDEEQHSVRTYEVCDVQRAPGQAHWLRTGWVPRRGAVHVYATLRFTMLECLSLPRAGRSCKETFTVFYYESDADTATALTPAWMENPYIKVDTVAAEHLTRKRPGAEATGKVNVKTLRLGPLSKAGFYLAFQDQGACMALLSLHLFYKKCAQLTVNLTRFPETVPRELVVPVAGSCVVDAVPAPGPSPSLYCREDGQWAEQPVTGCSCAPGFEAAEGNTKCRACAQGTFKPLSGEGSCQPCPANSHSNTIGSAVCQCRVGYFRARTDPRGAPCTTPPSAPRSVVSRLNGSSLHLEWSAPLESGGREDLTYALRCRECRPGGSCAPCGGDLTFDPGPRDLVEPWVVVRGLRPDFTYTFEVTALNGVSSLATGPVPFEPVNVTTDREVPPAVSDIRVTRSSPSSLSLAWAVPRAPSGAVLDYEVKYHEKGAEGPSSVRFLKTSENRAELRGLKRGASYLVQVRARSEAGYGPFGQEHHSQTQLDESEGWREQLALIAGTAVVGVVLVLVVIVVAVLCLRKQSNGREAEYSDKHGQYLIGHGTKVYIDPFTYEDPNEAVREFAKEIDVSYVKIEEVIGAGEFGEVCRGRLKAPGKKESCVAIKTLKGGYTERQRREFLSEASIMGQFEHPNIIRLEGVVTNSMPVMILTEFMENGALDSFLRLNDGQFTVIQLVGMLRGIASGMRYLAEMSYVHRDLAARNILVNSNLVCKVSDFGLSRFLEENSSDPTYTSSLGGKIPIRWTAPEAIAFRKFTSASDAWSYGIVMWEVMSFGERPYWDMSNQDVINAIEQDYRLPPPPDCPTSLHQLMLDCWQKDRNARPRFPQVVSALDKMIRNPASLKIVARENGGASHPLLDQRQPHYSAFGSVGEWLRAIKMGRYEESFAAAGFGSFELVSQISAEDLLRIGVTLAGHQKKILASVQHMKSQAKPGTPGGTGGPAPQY
# [7] = target: T4, Ephrin type-B receptor 4 (Homo sapiens); conditions: at 10 µM
# [8] = target: Receptor tyrosine-protein kinase erbB-4 (Homo sapiens) (UniProt Q15303); conditions: at 1 µM
# Sequence of Receptor tyrosine-protein kinase erbB-4 (Homo sapiens) (Q15303 whole entry): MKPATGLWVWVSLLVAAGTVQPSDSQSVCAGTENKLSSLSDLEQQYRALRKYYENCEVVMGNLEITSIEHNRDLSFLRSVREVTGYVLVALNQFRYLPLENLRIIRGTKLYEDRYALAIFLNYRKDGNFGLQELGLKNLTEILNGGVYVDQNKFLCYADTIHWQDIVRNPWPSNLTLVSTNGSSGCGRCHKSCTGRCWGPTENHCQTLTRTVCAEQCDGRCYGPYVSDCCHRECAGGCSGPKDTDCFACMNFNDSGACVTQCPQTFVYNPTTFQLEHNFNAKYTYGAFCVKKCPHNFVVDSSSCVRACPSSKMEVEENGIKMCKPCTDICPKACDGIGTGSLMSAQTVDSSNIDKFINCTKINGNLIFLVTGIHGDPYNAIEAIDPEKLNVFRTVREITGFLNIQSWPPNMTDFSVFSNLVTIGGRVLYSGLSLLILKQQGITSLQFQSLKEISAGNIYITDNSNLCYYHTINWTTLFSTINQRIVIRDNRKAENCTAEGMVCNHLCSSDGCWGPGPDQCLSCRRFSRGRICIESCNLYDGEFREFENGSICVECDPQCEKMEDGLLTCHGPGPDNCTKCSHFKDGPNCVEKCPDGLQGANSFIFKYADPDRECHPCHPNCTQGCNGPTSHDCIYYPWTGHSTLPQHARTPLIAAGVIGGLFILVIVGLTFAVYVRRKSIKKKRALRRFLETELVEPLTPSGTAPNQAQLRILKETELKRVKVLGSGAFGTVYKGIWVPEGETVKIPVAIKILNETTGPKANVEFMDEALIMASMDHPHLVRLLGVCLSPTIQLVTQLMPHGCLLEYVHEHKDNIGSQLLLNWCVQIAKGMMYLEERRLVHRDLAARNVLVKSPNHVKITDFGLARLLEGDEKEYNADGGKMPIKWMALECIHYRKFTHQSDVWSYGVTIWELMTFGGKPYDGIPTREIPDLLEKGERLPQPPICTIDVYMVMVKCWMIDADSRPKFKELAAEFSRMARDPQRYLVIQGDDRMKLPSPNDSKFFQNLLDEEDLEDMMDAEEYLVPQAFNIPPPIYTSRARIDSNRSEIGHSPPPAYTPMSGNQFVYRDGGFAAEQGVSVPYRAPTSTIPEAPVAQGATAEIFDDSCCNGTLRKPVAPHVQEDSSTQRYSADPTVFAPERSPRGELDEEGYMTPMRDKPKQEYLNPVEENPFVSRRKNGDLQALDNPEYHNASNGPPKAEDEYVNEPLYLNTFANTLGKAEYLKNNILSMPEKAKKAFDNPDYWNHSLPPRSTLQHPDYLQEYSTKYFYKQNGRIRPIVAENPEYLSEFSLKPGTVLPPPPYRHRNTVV
# [9] = target: Receptor tyrosine-protein kinase erbB-4 (Homo sapiens) (UniProt Q15303); conditions: at 10 µM
# [10] = target: Focal adhesion kinase 1 (Homo sapiens) (UniProt Q05397); conditions: at 1 µM
# Sequence of Focal adhesion kinase 1 (Homo sapiens) (Q05397 2-1052 limits assumed): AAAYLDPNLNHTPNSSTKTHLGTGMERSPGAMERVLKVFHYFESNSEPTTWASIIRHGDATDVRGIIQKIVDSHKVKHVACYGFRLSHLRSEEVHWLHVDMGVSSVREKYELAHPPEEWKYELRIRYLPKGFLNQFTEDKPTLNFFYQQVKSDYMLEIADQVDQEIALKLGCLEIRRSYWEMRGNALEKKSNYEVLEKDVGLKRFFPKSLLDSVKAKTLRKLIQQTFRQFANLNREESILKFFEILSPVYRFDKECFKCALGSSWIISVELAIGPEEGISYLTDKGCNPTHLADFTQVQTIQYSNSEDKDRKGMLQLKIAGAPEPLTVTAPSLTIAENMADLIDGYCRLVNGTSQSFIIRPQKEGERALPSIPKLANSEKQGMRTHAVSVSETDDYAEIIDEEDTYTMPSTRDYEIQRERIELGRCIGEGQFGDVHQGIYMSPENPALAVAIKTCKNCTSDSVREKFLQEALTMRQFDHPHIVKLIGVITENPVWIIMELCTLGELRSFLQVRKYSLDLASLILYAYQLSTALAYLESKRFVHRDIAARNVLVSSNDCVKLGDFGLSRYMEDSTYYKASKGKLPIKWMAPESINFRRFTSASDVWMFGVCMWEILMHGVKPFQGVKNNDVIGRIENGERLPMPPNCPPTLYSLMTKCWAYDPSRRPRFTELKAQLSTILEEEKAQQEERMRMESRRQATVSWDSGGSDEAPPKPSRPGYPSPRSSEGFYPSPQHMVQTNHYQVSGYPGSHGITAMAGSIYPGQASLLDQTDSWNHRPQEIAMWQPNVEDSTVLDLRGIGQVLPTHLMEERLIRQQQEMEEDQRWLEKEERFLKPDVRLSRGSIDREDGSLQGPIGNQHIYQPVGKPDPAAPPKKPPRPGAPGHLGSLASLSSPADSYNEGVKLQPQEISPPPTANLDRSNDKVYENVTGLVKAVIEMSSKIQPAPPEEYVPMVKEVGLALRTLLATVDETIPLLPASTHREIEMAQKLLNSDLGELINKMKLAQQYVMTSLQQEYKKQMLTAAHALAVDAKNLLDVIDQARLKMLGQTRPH
compound,measurement,setting,value
CO[C@H]1C[C@@H]2CC[C@@H](C)[C@@](O)(O2)C(=O)C(=O)N2CCCC[C@H]2C(=O)O[C@H]([C@H](C)C[C@@H]2CC[C@@H](O)[C@H](OC)C2)CC(=O)[C@H](C)/C=C(\C)[C@@H](O)[C@@H](OC)C(=O)[C@H](C)C[C@H](C)/C=C/C=C/C=C/1C,residual activity,[1],105%
same,residual activity,[2],121%
same,residual activity,[3],105%
same,residual activity,[4],100% (inactive)
same,residual activity,[5],57%
same,residual activity,[6],112%
same,residual activity,[7],147%
same,residual activity,[8],106%
same,residual activity,[9],130%
same,residual activity,[10],118%
